This is an account of results in PubChem BioAssay (EPA / NIEHS).

Active and inactive are the calls of the source. The calls were made as follows: active = hit-call score of the fitted dose curve at least 0.9, where 1 is the maximum; inactive = score below 0.9.

Assay [1] has as its target Transcription factor E2F1 (Homo sapiens) (UniProt Q01094). Nature of the assay: ATG_E2F_CIS: Attagene CIS-FACTORIAL HepG2 Assay for human E2F Transcription Factor 1 (AID 2282935). To be noted: HepG2 Attagene cis-reporter, E2F reporter RNA transcripts; actives raise or lower the signal. In outline:
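In this cis-factorial format, endogenous factor activity drives transfected reporters in HepG2; transcripts collected at 24 h are quantified by fluorescence after RT-PCR and capillary separation.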

Assay [2] in a line: ATG_E_Box_CIS: Attagene CIS-FACTORIAL HepG2 Assay for human Enhancer Box (E-box) (AID 2282936). To be noted: HepG2 E-box cis-reporter transcription, actives raise or lower the signal. The method, boiled down: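 Measured 24 h post-dosing in HepG2 cells transfected with multiple cis-regulated reporter units, signal being reporter mRNA induction detected by fluorescent RT-PCR with capillary electrophoresis; gain or loss fitted against DMSO.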

The nature of assay [3]: ATG_M_61_CIS: Attagene CIS-FACTORIAL HepG2 Assay for M61 Transcription Factor (Internal Marker) (AID 2282937). The conditions noted are these: HepG2 Attagene CIS-FACTORIAL M61 internal marker reporter; actives raise or lower the signal. In outline: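 Multiplexed reporter mRNA assay, HepG2 human hepatoma cells, 24 h treatment. Signal: FAM-labelled, HpaI-digested RT-PCR fragments by CE. Fit: bidirectional, baseline DMSO.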

A short description of assay [4]: ATG_EGR_CIS: Attagene CIS-FACTORIAL HepG2 Assay for human Early Growth Response 1 (EGR1) (AID 2282938). The conditions noted are these: HepG2 Attagene CIS-FACTORIAL EGR reporter mRNA; actives raise or lower the signal. In outline:
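Multiplexed cis-reporter system in human hepatoma HepG2 cells, transiently transfected. Cells are dosed for 24 h; reporter transcripts are amplified, fluorescently tagged and sized by capillary electrophoresis, with DMSO as negative control.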

Assay [5] in a line: ATG_M_19_CIS: Attagene CIS-FACTORIAL HepG2 Assay for M19 Transcription Factor (Internal Marker) (AID 2282939). To be noted: HepG2 Attagene CIS-FACTORIAL M19 internal marker reporter; actives raise or lower the signal. The method, boiled down:
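Signals come from fluorescence of labelled reporter-specific PCR fragments resolved by capillary electrophoresis, following 24 h treatment of HepG2 cells transfected with cis-promoter reporter units; activity was fitted in both directions relative to DMSO.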

Assay [6] can be described thus: ATG_ERE_CIS: Attagene CIS-FACTORIAL HepG2 Assay for Estrogen Response Element (ERE) (AID 2282940). To be noted: HepG2 ERE cis-reporter, Attagene RNA transcript; actives raise or lower the signal. The method, boiled down:
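Fluorescence of capillary-separated, FAM-labelled reporter cDNA fragments indicates reporter mRNA levels in HepG2 cells exposed to chemicals for 24 h. Transient transfection with cis-regulated units; data fitted in both directions against DMSO.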

A short description of assay [7]: ATG_Ets_CIS: Attagene CIS-FACTORIAL HepG2 Assay for human Erythroblast Transformation Specific (ETS) (AID 2282941). To be noted: HepG2 ETS cis-reporter transcription, actives raise or lower the signal. The method, boiled down:
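Endogenous transcription factor activity read as reporter mRNA via RT-PCR and capillary electrophoresis, with gain or loss fitted bidirectionally against DMSO. Human HepG2 liver cells, transiently transfected CIS reporter constructs, 24 h exposure.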

Assay [8] deals with Hepatocyte nuclear factor 3-beta (Homo sapiens) (UniProt Q9Y261). Nature of the assay: ATG_FoxA2_CIS: Attagene CIS-FACTORIAL HepG2 Assay for human Forkhead box A2 (FOXA2) (AID 2282942). To be noted: HepG2 cis-reporter transcription factor activity, 24 h; actives raise or lower the signal. The method, boiled down:
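Multiplexed cis-element reporter assay in transiently transfected HepG2. Twenty-four hours post-dosing, RNA was reverse-transcribed, amplified, FAM-labelled, HpaI-digested and separated by CE. Activity gain or loss relative to DMSO.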

Assay [9] in a line: ATG_FoxO_CIS: Attagene CIS-FACTORIAL HepG2 Assay for human Forkhead box O (FoxO) (AID 2282943). To be noted: HepG2 Attagene cis-reporter, FoxO element, mRNA; actives raise or lower the signal. The method, boiled down: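 Values reflect reporter mRNA induction or loss in HepG2 cells 24 h post-dosing, fitted bidirectionally with DMSO as negative control and baseline. Detection used RT-PCR and fluorescence capillary electrophoresis.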

A short description of assay [10]: ATG_GATA_CIS: Attagene CIS-FACTORIAL HepG2 Assay for human GATA Binding Protein (AID 2282944). To be noted: HepG2 GATA cis-element reporter, Attagene multiplex mRNA; actives raise or lower the signal. In outline: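 After transfecting HepG2 cells with multiple cis-regulated reporter units, chemicals are dosed for 24 h; isolated RNA undergoes RT-PCR and fluorescent labeling before capillary electrophoresis, with activity expressed against DMSO.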

Transcription factor E2F1 (Homo sapiens), sequence (Q01094 whole entry, looked up): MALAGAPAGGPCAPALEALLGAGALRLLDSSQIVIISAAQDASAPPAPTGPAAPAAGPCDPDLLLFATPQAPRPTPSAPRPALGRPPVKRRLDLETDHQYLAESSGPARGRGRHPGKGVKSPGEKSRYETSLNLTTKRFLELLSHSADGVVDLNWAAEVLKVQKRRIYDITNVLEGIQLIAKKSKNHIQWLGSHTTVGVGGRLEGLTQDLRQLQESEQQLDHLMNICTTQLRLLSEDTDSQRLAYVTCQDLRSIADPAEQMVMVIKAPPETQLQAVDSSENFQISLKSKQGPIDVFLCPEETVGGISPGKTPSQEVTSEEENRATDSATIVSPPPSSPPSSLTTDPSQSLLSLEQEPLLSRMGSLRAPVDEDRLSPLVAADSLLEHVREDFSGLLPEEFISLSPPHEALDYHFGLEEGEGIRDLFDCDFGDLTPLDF
Hepatocyte nuclear factor 3-beta (Homo sapiens), sequence (Q9Y261 whole entry, looked up): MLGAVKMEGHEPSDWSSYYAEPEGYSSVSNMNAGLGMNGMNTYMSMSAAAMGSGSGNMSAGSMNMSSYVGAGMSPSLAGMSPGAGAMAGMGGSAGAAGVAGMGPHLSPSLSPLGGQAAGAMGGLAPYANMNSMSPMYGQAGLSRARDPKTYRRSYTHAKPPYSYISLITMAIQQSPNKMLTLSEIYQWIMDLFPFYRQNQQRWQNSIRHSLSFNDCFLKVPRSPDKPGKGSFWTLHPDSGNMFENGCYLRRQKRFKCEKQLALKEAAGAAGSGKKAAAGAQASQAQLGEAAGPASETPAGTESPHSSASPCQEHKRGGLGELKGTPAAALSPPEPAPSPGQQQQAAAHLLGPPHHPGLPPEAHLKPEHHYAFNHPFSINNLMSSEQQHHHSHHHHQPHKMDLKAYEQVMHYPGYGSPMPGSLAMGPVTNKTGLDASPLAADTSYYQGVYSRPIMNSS

As to `CCSC(=O)N1CCCCCC1`, the compound was called inactive in assay [1], in assay [2], in [3], in assay [4], in assay [5] and in assay [6]. Besides, the result in assay [7], in assay [8], in assay [9] and in assay [10] was inactive.
In the case of `OC(c1ccc(Cl)cc1)(c1ccc(Cl)cc1)C(Cl)(Cl)Cl`, the compound was called inactive in assay [1], in [2], in [3], in assay [4], in assay [5] and in assay [6]. For the same compound, the compound was classed as inactive in assay [7], in assay [8], in assay [9] and in [10].
For `CNC(=O)N(C)c1nnc(C(C)(C)C)s1`, the compound was classed as inactive in assay [1], in [2], in assay [3], in assay [4], in [6] and in assay [7]. Moreover, the outcome in [8], in assay [9] and in [10] was inactive.
Consider `COP(=O)(OC)O/C(C)=C/C(=O)N(C)C`, for which the result in [1], in assay [2], in assay [3], in assay [4], in assay [7] and in assay [8] was inactive. Moreover, the outcome in [9] and in [10] was inactive. Besides, the AC50 (as a rule, the midpoint of the concentration-response curve, whichever way the signal moves) in [6] is 23.5 µM (active).
`CC(C)N1C(=O)c2ccccc2NS1(=O)=O`: the result in assay [1], in assay [2], in assay [3], in assay [4], in assay [6] and in assay [7] was inactive. For the same compound, the call in assay [8], in [9] and in [10] was inactive.
In the case of `Cc1cc(C)nc(Nc2ccccc2)n1`, the result in assay [1], in assay [2], in assay [3], in [6], in assay [7] and in [8] was inactive. For the same compound, the compound was called inactive in assay [9] and in assay [10]. The AC50 in assay [4] was 50 µM (active).
As to `CC(C)=CC1C(C(=O)OCc2coc(Cc3ccccc3)c2)C1(C)C` (stereo not drawn), the compound was called inactive in [1], in assay [2], in assay [3], in assay [4], in assay [7] and in [8]. In addition, the outcome in assay [9] and in assay [10] was inactive. Besides, the AC50 in assay [6] was 13.1 µM (active).
`CCOP(=S)(OCC)Oc1nc(Cl)n(C(C)C)n1`: the compound was called inactive in [1], in [2], in assay [3], in assay [4], in assay [7] and in assay [8]. Also, the outcome in [9] and in assay [10] was inactive. Moreover, the half-maximal activity concentration (AC50) in assay [6] was 50 µM (active).
Take `O=P(O)(O)CCCl`: the outcome in assay [1], in assay [2], in [3], in assay [4], in [6] and in [7] was inactive. Besides, the result in assay [8], in assay [9] and in assay [10] was inactive.
In the case of `Nc1c(Cl)c(F)nc(OCC(=O)O)c1Cl`, the call in assay [1], in assay [2], in assay [3], in [4], in [6] and in [7] was inactive. Besides, the compound was called inactive in assay [8], in assay [9] and in [10].
Regarding `Cc1ccc(N=CN(C)C=Nc2ccc(C)cc2C)c(C)c1`, the call in assay [1], in [2], in assay [3], in assay [4], in assay [6] and in assay [7] was inactive. Further, the call in assay [8], in assay [9] and in [10] was inactive.
`CC1(C)C(C=C(Cl)Cl)C1C(=O)OC(C#N)c1cccc(Oc2ccccc2)c1` (stereo not drawn): the compound was classed as inactive in assay [1], in [2], in assay [3], in assay [4], in assay [7] and in assay [8]. Moreover, the outcome in [9] and in assay [10] was inactive. The AC50 in assay [6] is 14.6 µM (active).
`CS(=O)(=O)c1cc(C(F)(F)F)ccc1C(=O)c1cnoc1C1CC1`: the outcome in assay [1], in [2], in [3], in [4], in assay [6] and in [7] was inactive. Besides, the compound was classed as inactive in [8], in assay [9] and in assay [10].
Turning to `Nc1c(Cl)c(Cl)nc(C(=O)O)c1Cl`, the compound was classed as inactive in assay [1], in assay [2], in [3], in [4], in assay [6] and in [7]. For the same compound, the result in assay [8], in assay [9] and in assay [10] was inactive.
Regarding `CS(=O)(=O)c1ccc(C(=O)C2C(=O)CCCC2=O)c([N+](=O)[O-])c1`, the outcome in [1], in assay [2], in assay [3], in [4], in assay [6] and in assay [7] was inactive. For the same compound, the compound was classed as inactive in assay [8], in [9] and in assay [10].
With `CCNP(=S)(OC)O/C(C)=C/C(=O)OC(C)C` (stereo not drawn), the outcome in assay [1], in [2], in assay [3], in [4], in [7] and in assay [8] was inactive. The outcome in [9] and in [10] was inactive. For the same compound, the AC50 in [6] was 13.4 µM (active).
On to `CCCCC(C#N)(Cn1cncn1)c1ccc(Cl)cc1` (stereo not drawn), for which the compound was classed as inactive in [1], in [2], in assay [3], in assay [4], in assay [6] and in [7]. Besides, the outcome in assay [8], in assay [9] and in [10] was inactive.
As for `CCCN(CC)CC1COC2(CCC(C(C)(C)C)CC2)O1` (stereo not drawn), the result in assay [1], in assay [2], in assay [3], in assay [6], in assay [7] and in [9] was inactive. For the same compound, the compound was called inactive in [10]. In addition, the AC50 in assay [4] is 15 µM (active); in assay [8] it was 16.9 µM (active).
`CCOP(=O)(OCC)Oc1nc(Cl)c(Cl)cc1Cl`: the call in assay [1], in assay [2], in assay [3], in [4], in assay [7] and in assay [8] was inactive. The compound was called inactive in assay [9] and in assay [10]. The AC50 in [6] was 39.1 µM (active).
